Reference: ChEMBL document CHEMBL1961873, “Compounds: GSK PKIS; Assays: Nanosyn kinase panel” (2012)

Experiments:
[1] = target: T1, Tyrosine-protein kinase receptor TYRO3 (Homo sapiens) (UniProt Q06418); conditions: at 1 µM
T1 sequence (whole entry): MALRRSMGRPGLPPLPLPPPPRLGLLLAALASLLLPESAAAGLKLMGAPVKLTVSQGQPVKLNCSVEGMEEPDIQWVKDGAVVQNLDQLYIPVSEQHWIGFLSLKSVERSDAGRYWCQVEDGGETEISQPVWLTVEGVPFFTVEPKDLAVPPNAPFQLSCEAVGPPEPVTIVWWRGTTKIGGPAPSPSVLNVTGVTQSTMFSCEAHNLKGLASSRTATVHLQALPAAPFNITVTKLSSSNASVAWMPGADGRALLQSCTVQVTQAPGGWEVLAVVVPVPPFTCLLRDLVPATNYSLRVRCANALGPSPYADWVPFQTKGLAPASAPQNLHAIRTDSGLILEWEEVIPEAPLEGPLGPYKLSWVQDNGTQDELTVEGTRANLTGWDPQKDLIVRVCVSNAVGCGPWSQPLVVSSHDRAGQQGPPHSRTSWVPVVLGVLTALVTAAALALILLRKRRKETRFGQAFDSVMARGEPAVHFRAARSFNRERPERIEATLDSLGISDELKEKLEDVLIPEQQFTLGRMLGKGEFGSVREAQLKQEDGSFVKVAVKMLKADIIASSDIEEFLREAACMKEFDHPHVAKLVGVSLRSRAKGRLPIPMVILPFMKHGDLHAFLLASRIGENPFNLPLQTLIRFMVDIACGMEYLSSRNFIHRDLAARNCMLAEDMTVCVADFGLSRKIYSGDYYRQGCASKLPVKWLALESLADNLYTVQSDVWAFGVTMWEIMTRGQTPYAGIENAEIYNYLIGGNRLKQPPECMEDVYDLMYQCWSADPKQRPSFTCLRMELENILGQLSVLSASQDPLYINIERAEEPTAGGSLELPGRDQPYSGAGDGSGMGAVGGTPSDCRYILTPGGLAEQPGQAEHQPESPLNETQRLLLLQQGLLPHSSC

[2] = target: Tyrosine-protein kinase Yes (Homo sapiens) (UniProt P07947); conditions: at 0.1 µM
Chain of Tyrosine-protein kinase Yes (Homo sapiens) (P07947 2-543 limits assumed): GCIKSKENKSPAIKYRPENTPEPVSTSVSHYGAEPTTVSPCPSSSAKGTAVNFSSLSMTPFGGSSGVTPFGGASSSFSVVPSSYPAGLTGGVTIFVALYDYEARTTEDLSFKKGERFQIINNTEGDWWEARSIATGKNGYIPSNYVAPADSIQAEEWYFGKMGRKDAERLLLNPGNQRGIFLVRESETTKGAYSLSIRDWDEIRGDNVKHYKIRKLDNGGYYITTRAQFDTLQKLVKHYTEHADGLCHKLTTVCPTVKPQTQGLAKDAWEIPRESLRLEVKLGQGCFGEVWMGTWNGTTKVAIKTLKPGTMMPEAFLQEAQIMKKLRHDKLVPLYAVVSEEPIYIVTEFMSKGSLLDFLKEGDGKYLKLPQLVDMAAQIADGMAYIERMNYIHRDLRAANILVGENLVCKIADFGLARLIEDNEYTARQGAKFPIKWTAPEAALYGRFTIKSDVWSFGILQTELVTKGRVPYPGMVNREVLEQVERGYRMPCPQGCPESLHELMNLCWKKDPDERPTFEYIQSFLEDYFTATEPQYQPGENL

[3] = target: Tyrosine-protein kinase Yes (Homo sapiens) (UniProt P07947); conditions: at 1 µM
[4] = target: T2, Tyrosine-protein kinase ZAP-70 (Homo sapiens) (UniProt P43403); conditions: at 0.1 µM
T2 sequence (whole entry): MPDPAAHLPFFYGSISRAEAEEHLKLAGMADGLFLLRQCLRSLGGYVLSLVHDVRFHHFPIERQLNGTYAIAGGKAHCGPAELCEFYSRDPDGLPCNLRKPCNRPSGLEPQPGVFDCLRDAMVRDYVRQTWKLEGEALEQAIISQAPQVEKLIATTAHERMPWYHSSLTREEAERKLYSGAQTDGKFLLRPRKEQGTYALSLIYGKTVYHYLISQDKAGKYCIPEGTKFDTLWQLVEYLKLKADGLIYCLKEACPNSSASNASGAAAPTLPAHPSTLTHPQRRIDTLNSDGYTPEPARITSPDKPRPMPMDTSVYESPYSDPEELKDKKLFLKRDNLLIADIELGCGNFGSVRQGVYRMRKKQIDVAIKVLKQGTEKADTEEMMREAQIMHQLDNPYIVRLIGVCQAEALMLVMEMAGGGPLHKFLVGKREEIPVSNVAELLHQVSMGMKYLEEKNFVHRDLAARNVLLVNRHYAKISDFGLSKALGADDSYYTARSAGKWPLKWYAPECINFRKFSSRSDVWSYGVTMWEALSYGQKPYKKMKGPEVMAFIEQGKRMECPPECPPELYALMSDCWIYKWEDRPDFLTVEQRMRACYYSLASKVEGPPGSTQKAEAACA

[5] = target: T2, Tyrosine-protein kinase ZAP-70 (Homo sapiens); conditions: at 1 µM
[6] = target: Serine/threonine-protein kinase B-raf (Homo sapiens) (UniProt P15056); conditions: at 0.1 µM
Chain of Serine/threonine-protein kinase B-raf (Homo sapiens) (P15056 whole entry): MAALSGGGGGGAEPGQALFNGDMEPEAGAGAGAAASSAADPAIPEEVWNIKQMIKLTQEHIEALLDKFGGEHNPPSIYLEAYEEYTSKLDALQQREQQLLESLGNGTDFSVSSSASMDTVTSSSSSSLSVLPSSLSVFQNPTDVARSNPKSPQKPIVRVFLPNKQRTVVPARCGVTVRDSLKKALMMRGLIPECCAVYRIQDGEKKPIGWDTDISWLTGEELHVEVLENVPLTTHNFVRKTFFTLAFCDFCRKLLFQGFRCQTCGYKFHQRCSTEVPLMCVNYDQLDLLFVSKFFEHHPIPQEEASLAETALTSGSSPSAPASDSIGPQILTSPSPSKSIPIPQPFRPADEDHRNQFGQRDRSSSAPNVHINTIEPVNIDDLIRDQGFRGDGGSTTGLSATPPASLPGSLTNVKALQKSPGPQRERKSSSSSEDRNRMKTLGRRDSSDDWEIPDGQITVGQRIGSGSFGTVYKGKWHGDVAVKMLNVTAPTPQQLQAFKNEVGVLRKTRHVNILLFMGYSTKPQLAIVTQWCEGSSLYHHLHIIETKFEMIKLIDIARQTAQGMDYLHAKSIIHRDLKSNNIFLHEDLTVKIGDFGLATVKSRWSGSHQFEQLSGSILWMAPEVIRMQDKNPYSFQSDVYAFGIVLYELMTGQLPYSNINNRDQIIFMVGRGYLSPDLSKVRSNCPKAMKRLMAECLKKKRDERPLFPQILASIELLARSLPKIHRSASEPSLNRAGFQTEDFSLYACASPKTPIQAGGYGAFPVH

[7] = target: Serine/threonine-protein kinase B-raf (Homo sapiens) (UniProt P15056); conditions: at 1 µM
[8] = test system: Serine/threonine-protein kinase B-raf (Homo sapiens), P15056 [V600E]; conditions: at 0.1 µM
Chain of Serine/threonine-protein kinase B-raf (Homo sapiens), P15056 [V600E] (P15056 whole entry V600E): as the sequence (P15056 whole entry) above, with V600E counted along it

[9] = test system: Serine/threonine-protein kinase B-raf (Homo sapiens), P15056 [V600E]; conditions: at 1 µM
[10] = target: RAF proto-oncogene serine/threonine-protein kinase (Homo sapiens) (UniProt P04049); conditions: at 0.1 µM
Chain of RAF proto-oncogene serine/threonine-protein kinase (Homo sapiens) (P04049 whole entry): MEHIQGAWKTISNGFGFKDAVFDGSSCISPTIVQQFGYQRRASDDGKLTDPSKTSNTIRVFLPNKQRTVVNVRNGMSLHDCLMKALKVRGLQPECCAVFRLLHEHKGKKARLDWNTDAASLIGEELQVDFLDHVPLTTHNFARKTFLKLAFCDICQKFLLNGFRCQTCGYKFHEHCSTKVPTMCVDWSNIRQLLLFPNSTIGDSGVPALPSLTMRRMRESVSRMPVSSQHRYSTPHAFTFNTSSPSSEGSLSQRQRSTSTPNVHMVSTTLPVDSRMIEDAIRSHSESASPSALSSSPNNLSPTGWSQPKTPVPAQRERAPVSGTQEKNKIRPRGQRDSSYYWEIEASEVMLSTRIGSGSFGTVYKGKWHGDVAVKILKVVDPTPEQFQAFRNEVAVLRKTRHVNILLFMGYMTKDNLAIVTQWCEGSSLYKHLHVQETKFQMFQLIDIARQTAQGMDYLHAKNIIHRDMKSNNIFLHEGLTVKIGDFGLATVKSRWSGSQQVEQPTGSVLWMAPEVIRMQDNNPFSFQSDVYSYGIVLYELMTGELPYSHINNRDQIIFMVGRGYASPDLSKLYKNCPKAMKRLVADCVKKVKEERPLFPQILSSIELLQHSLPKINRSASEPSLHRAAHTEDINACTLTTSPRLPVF

[11] = target: RAF proto-oncogene serine/threonine-protein kinase (Homo sapiens) (UniProt P04049); conditions: at 1 µM
[12] = target: T3, Interleukin-1 receptor-associated kinase 4 (Homo sapiens) (UniProt Q9NWZ3); conditions: at 0.1 µM
T3 sequence (whole entry): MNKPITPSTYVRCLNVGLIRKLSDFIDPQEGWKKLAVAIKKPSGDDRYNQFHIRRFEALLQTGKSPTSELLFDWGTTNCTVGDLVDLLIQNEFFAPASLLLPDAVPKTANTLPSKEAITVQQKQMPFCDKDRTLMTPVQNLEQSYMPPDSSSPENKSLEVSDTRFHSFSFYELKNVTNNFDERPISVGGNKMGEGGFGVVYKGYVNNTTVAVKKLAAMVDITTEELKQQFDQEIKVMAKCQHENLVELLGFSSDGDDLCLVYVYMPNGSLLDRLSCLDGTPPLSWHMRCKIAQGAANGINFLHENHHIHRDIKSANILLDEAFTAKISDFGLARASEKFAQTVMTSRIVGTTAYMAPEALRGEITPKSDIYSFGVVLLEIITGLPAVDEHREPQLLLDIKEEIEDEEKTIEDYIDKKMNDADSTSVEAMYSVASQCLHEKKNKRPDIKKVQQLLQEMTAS

[13] = target: T3, Interleukin-1 receptor-associated kinase 4 (Homo sapiens); conditions: at 1 µM
[14] = target: Leucine-rich repeat serine/threonine-protein kinase 2 (Homo sapiens) (UniProt Q5S007); conditions: at 0.1 µM
Chain of Leucine-rich repeat serine/threonine-protein kinase 2 (Homo sapiens) (Q5S007 whole entry): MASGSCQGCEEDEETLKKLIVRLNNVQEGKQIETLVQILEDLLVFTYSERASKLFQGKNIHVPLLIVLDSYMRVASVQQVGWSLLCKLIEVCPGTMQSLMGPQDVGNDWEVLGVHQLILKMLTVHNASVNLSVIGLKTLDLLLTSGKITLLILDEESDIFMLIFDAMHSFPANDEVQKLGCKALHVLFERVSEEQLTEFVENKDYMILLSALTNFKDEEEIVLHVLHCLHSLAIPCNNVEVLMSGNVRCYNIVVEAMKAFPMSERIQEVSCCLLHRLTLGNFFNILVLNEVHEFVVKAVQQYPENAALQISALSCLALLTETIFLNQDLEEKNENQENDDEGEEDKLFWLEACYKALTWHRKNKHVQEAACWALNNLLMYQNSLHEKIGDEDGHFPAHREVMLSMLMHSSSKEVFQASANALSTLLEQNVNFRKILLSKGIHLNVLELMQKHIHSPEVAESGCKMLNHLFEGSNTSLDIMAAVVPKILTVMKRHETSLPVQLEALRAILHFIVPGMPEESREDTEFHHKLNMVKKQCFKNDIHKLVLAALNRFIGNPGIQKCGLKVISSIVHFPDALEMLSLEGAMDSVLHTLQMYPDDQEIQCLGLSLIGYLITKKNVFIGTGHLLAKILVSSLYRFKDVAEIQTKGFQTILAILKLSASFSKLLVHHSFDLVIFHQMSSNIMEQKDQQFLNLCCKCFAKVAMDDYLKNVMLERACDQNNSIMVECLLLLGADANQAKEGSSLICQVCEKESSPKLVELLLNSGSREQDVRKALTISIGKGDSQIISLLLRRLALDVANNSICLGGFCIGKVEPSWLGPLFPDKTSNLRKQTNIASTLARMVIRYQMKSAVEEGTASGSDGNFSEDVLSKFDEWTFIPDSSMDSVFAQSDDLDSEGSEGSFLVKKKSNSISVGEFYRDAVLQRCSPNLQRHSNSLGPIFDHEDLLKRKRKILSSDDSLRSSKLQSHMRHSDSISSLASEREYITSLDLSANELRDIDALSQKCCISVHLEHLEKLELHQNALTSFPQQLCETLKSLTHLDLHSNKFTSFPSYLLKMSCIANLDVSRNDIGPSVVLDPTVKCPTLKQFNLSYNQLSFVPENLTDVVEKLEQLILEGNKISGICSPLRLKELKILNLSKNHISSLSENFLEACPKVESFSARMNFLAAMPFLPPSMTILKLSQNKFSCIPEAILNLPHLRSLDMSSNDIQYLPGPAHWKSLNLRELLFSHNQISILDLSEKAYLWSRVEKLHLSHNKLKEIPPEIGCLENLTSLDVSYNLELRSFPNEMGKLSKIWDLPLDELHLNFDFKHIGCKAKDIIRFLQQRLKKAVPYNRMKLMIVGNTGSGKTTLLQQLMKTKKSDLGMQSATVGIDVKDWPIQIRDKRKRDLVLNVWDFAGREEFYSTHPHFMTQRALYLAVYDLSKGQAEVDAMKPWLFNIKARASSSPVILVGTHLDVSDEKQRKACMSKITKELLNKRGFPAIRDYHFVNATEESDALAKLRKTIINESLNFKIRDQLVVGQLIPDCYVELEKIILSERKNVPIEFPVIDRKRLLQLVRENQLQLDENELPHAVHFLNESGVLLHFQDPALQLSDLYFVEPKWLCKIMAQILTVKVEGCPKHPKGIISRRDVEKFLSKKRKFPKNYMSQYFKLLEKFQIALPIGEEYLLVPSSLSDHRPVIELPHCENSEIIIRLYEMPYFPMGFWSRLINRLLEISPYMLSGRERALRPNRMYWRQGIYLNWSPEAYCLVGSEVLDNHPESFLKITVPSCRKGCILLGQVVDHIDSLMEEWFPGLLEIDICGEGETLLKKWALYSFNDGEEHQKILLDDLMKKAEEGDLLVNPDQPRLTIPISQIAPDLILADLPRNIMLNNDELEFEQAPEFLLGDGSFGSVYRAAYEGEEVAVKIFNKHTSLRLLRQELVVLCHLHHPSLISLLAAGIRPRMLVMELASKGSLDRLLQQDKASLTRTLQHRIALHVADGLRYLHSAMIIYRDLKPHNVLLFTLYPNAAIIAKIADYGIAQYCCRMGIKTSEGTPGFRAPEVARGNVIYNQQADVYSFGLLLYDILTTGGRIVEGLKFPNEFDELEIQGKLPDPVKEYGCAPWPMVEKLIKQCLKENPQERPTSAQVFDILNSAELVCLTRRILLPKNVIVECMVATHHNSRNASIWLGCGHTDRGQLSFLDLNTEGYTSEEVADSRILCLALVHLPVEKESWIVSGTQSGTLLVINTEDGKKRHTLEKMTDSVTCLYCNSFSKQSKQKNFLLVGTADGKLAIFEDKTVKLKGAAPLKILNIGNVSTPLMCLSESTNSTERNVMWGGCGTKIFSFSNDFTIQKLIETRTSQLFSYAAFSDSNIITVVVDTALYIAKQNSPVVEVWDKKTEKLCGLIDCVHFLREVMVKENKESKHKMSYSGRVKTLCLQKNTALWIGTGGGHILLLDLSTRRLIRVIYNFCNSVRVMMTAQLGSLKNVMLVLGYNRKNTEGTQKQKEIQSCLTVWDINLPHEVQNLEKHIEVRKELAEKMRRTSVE

[15] = target: Leucine-rich repeat serine/threonine-protein kinase 2 (Homo sapiens) (UniProt Q5S007); conditions: at 1 µM
[16] = test system: Leucine-rich repeat serine/threonine-protein kinase 2 (Homo sapiens), Q5S007 [G2019S]; conditions: at 0.1 µM
Chain of Leucine-rich repeat serine/threonine-protein kinase 2 (Homo sapiens), Q5S007 [G2019S] (Q5S007 whole entry G2019S): as the sequence (Q5S007 whole entry) above, with G2019S counted along it

[17] = test system: Leucine-rich repeat serine/threonine-protein kinase 2 (Homo sapiens), Q5S007 [G2019S]; conditions: at 1 µM

Row | Compound | inhibition [1] [%] | inhibition [2] [%] | inhibition [3] [%] | inhibition [4] [%] | inhibition [5] [%] | inhibition [6] [%] | inhibition [7] [%] | inhibition [8] [%] | inhibition [9] [%] | inhibition [10] [%] | inhibition [11] [%] | inhibition [12] [%] | inhibition [13] [%] | inhibition [14] [%] | inhibition [15] [%] | inhibition [16] [%] | inhibition [17] [%]
1 | c1ccc(Nc2ncc(-c3ccccc3)o2)cc1 | 6.84 | 2.4 | 6.64 | -1.32 | 1.41 | 5.93 | 7.7 | 5.02 | 4.39 | 2.39 | 0.56 | 2.02 | 2.65 | 1.16 | 4.27 | 3.18 | 8.98
2 | COc1cc2ncnc(Nc3ccc(C)c(O)c3)c2cc1OC | 34.5 | 8.25 | 42 | 3.61 | 1.79 | 8.83 | 10 | 7.72 | 9.15 | 1.3 | -1.36 | 4.09 | 2.62 | 1.75 | 8.77 | 4.67 | 18.3
3 | Nc1ccc(C#Cc2cncnc2Nc2ccc(OCc3cccc(F)c3)c(Cl)c2)cc1 | 3.64 | 1.94 | 8.1 | -0.01 | -1.74 | 4.78 | 3.99 | 4.21 | 3.42 | -3.06 | -1.01 | 0.78 | 1.25 | 2.69 | 2.94 | 3.21 | 3.62
4 | O=S(=O)(CCOCc1ccc(-c2ccc3ncnc(Nc4ccc(OCc5cccc(F)c5)c(Cl)c4)c3c2)o1)c1ccccc1 | -0.33 | -1.93 | 2.61 | -5.44 | 0.81 | 2.33 | 3.21 | 2.43 | 3.05 | -0.94 | -1.29 | 0.22 | 0.93 | 4.19 | 9.06 | 6.55 | 10.3
5 | CCS(=O)(=O)c1ccc(OC)c(Nc2ncc(-c3cccc(OC)c3)o2)c1 | 40.6 | 34.5 | 80.2 | -1.53 | -2.95 | 1.82 | 5.54 | 1.52 | 4.88 | 5.24 | -3.45 | -4.04 | 2.08 | 5.57 | 20.2 | 7.7 | 42.6
6 | ON=C1CCc2cc(-c3nc(C4CCNCC4)[nH]c3-c3ccncc3)ccc21 | 1.37 | -1.71 | 0.86 | 1.57 | 1.96 | – | – | – | – | -7.53 | 10.2 | 4 | -0.27 | 1.51 | 2.68 | 0.74 | 4.07
7 | N#Cc1c(NC(=O)c2ccccc2F)sc2c1CCCC2 | -1.16 | 2.43 | -1.67 | -3.51 | 0.2 | -1.34 | -1.56 | -0.04 | 1.18 | -2.08 | -0.64 | -1.41 | -0.41 | 1.84 | 1.84 | 2.14 | 3.2
